We go through 23 compounds from PubChem BioAssay (NCATS).

Results filed as inconclusive are left out. Entries that show only a call come without a potency. The source made the active and inactive calls. Calls come from the whole dose curve; as a rule, active = well fitted inhibition curve with a large enough effect; inconclusive = small, poorly fitted or top-dose-only effect; inactive = no such curve, though single readings can be large or run the other way.

This test relates to Zika virus NS2B-NS3 protease (unlinked complex). The test can be described thus: Primary screen GU Rhodamine qHTS for Zika virus inhibitors: Unlinked NS2B-NS3 protease assay (AID 1347159). Note: nearly all actives have a fitted effect of over 60% in size. Particulars: Recombinant ZIKV NS2B-NS3 protease, Rhodamine110 substrate fluorescence; series mostly up to 107 µM. The essentials: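 In dose–response format, inhibition of unlinked protease (25 nM) was measured with 1.5 microM bis-peptide Rhodamine110 substrate. Aprotinin served as the intraplate control.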
In the case of `CC(C)/C=C1/NC(=O)C(C(C)C)n2c1nc1c(O)cccc1c2=O` (stereo not drawn), the Potency result was “inactive”.

As to `COC1OC(O)C2(CCC3(O2)C(C)CC2OC(=O)C4(C)CCCC3(C)C24)C1O` (stereo not drawn), the Potency result is “inactive”.

As for `CSCC1OC(n2cnc3c(N)ncnc32)C(O)C1O` (stereo not drawn), the Potency entry was “inactive”.

As for `OC[C@@]1(O)CO[C@H](OC[C@H]2O[C@@H](OC(CCCCc3ccc(O)cc3)CCc3ccc(O)cc3)[C@H](O)[C@@H](O)[C@@H]2O)[C@@H]1O` (stereo partly drawn), the Potency entry is “inactive”.

As for `CC1(C)CC[C@]2(C(=O)O[C@@H]3O[C@H](CO[C@@H]4O[C@H](CO)[C@@H](O)[C@H](O)[C@H]4O)[C@@H](O)[C@H](O[C@@H]4O[C@H](CO)[C@@H](O)[C@H](O)[C@H]4O)[C@H]3O)[C@H](O)C[C@]3(C)C(=CCC4[C@@]5(C)CC[C@H](O[C@@H]6OC[C@@H](O)[C@H](O)[C@H]6O)[C@@](C)(C(=O)O)C5CC[C@]43C)[C@@H]2C1` (stereo partly drawn), the Potency result was “inactive”.

Turning to `C[C@@H]1O[C@@H](O[C@H]2[C@H](OC(=O)[C@]34CCC(C)(C)C[C@H]3C3=CCC5[C@@]6(C)CC[C@H](O[C@@H]7O[C@H](CO[C@@H]8OC[C@H](O)[C@H](O)[C@H]8O)[C@@H](O)[C@H](O)[C@H]7O)C(C)(C)C6CC[C@@]5(C)[C@]3(C)C[C@H]4O)OC[C@@H](O)[C@@H]2O)[C@H](O)[C@H](O[C@@H]2OC[C@](O)(CO)[C@H]2O)[C@H]1O[C@@H]1OC[C@H](O)[C@H](O[C@@H]2OC[C@@H](O)[C@H](O)[C@H]2O)[C@H]1O` (stereo partly drawn), the activity change, negative = inhibition was -5.76% [at 19.1 µM] (inactive).

Take `COc1ccc(CCc2nc3cc(-c4c(C)noc4C)ccc3n2C[C@H](C)N2CCOCC2)cc1Cl`: the Potency entry was “inactive”.

For `COc1ccccc1N1CCN(CCCCNC(=O)c2ccc(-c3cscn3)cc2)CC1`, the Potency entry was “inactive”.

As to `COc1ccc(-n2[nH]c3c(cnc4ccccc43)c2=O)cc1`, the Potency entry is “inactive”.

For the compound `COC(=O)C(CC1(O)c2ccccc2N2C(=O)C(C)(C)N(O)C21)n1cnc2ccccc2c1=O` (stereo not drawn), the Potency entry was “inactive”.

For `C[C@@H]1O[C@@H](O[C@H]2[C@H](Oc3cc(O)c(C(=O)CCc4ccc(O)cc4)c(O)c3)O[C@H](CO)[C@@H](O)[C@@H]2O)[C@H](O)[C@H](O)[C@H]1O`, the Potency result was “inactive”.

On to `C/C=C(\C)C(=O)OCC1OC(OCC2OC(OC3(CO)OC(CO)C(O)C3O)C(O)C(O)C2O)C(O)C(O)C1O` (stereo not drawn), for which the Potency entry is “inactive”.

`COC(=O)C1=CO[C@@H](O[C@@H]2O[C@H](CO)[C@@H](O)[C@H](O)[C@H]2O)[C@@H]2[C@@H](C(=O)O)CC[C@H]12`: the Potency result was “inactive”.

Consider `C=C(C)C1CCC2(C(=O)OC3OC(COC4OC(CO)C(O)C(O)C4O)C(OC4OC(C)C(O)C(O)C4O)C(O)C3O)CCC3(C(=O)O)C(CCC4C5(C)CCC(=O)C(C)(C)C5CCC43C)C12` (stereo not drawn), for which the Potency result is “inactive”.

With `COC(=O)C[C@@H]1C(C(=O)O)=CO[C@@H](O[C@@H]2O[C@H](CO)[C@@H](O)[C@H](O)[C@H]2O)/C1=C\COC(=O)/C=C/c1ccc(O)c(OC)c1`, the Potency result is “inactive”.

On to `COC(=O)C1=COC(O[C@@H]2O[C@H](CO)[C@@H](O)[C@H](O)[C@H]2O)C2C(C)C(=O)CC12` (stereo partly drawn), for which the Potency entry was “inactive”.

With `COC(=O)C1=COC(OC2OC(CO)C(O)C(O)C2O)C2C(C)C(OC(C)=O)C(OC(=O)c3ccccc3)C12` (stereo not drawn), the Potency entry is “inactive”.

On to `CC(C)(O)C1OC1C1=CC(=O)C2(C)OC2C1O` (stereo not drawn), for which the Potency result was “inactive”.

With `OCC1OC(Oc2cc(O)cc(/C=C/c3ccc(OC4OC(CO)C(O)C(O)C4O)cc3O)c2)C(O)C(O)C1O` (stereo not drawn), the Potency entry is “inactive”.

For `Cc1ccc(-c2c(-c3nn(C)c4ncnc(N5CC[C@H](N6CCCCC6)C5)c34)cnn2C)cc1`, the Potency entry was “inactive”.

As to `COc1cc(C)c(C(=O)O[C@@H]2[C@H](O)[C@@H](CO)O[C@H]2n2ccc(=O)[nH]c2=O)c(OC)c1`, the Potency result was “inactive”.

On to `CC(=O)O[C@@H]1[C@H](O[C@@H]2OC[C@](O)(CO)[C@H]2O)[C@@H](O[C@@H]2O[C@@H](C)[C@H](O)[C@@H](O[C@@H]3O[C@H](CO)[C@@H](O)[C@H](O)[C@H]3O)[C@H]2O)[C@H](OC(=O)[C@]23CCC(C)(C)C[C@H]2C2=CCC4[C@@]5(C)C[C@H](O)[C@H](O[C@@H]6O[C@H](C(=O)O)[C@@H](O)[C@H](O)[C@H]6O)[C@@](C)(C(=O)O)C5CC[C@@]4(C)[C@]2(C)CC3)O[C@@H]1C` (stereo partly drawn), for which the activity change, negative = inhibition was 2.67% [at 19.1 µM] (inactive).

On to `C=C[C@]1(C)C[C@@H](OC(=O)CSC2C[C@H]3CC[C@@H](C2)N3C)[C@]2(C)[C@H](C)CC[C@]3(CCC(=O)[C@H]32)[C@@H](C)[C@@H]1O` (stereo partly drawn), for which the Potency entry is “inactive”.
